From PubChem BioAssay
RORgamma inh = qHTS for inhibitors of ROR gamma transcriptional activity; Drosophila S2 Gal4-RORgamma UAS-luciferase reporter, 20 h; Potency, µM (series often up to 53.6 µM), without a hit: top-dose activity change, negative = inhibition, most hits filed as inhibitors; 310,000 compounds, 5.4% hits; note: potency is the fitted concentration of half-maximal effect; % is set by controls: 0 for no effect and ±100 for the full control effect; nearly all actives have a fitted effect of over 60% in size
Target sequence (P51450 whole entry, looked up, the tested form may be a part): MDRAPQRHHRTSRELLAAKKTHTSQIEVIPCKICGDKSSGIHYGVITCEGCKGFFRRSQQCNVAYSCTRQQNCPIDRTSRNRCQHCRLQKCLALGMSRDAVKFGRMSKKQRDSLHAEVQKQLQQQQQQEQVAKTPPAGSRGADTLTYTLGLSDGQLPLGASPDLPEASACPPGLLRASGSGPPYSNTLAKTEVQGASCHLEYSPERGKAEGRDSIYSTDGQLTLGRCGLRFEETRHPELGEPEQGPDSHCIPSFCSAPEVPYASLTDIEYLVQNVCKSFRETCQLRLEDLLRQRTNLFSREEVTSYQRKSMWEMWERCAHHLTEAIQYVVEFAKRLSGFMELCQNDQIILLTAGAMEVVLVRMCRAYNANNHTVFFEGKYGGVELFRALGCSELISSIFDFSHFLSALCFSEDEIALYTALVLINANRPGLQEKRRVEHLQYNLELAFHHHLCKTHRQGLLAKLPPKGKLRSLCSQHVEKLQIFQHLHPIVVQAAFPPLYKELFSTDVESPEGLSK
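Compounds are pin-transferred onto Drosophila Schneider cells expressing a copper-inducible Gal4–ROR gamma transactivation domain fusion. After 1 hr, copper sulfate is added to 700 uM final; luciferase is read 20 hr later.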
CtBP-E1A inh = qHTS Assay for Inhibitors of the CtBP/E1A Interaction; CtBP / adenovirus E1A interaction (AlphaScreen); AlphaScreen GST-E1A/His-CtBP binding, 1536-well; active compounds read low; activity change, % (test concentration not listed); 340,000 compounds, 0.49% hits; in the data active = activity change below about -65%; inconclusive = mostly about -30% to -63%; note: % is set by controls: 0 for no effect and ±100 for the full control effect
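AlphaScreen with 125 nM GST-E1A and 125 nM His-CtBP (5X stocks) in Tris pH 8.0, 300 mM NaCl, BSA, Tween 20, TCEP. Compounds preincubated 2 h at 37 deg C, then glutathione donor/nickel acceptor beads added for 1 h at 37 deg C in dark.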
Six1-Eya2 inh = qHTS Assay for Inhibitors of the Six1/Eya2 Interaction. Homeobox protein SIX1 (Homo sapiens) + Protein phosphatase EYA2 (Homo sapiens), …. AlphaScreen GST-Six1/His-Eya2 binding, biochemical; active compounds read low. activity change, % (test concentration not listed). 360,000 compounds, 0.56% hits; in the data active = activity change below about -65%; inconclusive = mostly about -30% to -63%; note: % is set by controls: 0 for no effect and ±100 for the full control effect
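Six1/Eya2 binding was read as AlphaScreen signal after compounds were pinned into GST-Six1 plus His-tagged Eya2 (5X stock 250/500 nM) in pH 8.0 Tris/NaCl/TCEP buffer, beads added, then incubated 1 h, 37 C, dark.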
p53 reactivator = qHTS assay for re-activators of p53 using a Luc reporter | Potency, µM (series often up to 92.2 µM), inactives show at the highest dose activity change, positive = activation, usual class: activators | H1299 p53-A138V BP100-luciferase reporter, luminescence, 24 h | 320,000 compounds, 0.063% hits; note: potency is the fitted concentration of half-maximal effect; % of control where 0% means no effect; nearly all actives have a fitted effect of over 45% in size
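p53-null H1299 cells stably carrying temperature-sensitive p53-A138V and a BP100-luciferase reporter were pinned with compounds (4-point, 1:5 series) and held 24 hrs at 37 deg C. Luminescence was read 10 min after detection reagent.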
Gal4-VP16 FLuc = VP16 counterscreen qHTS for inhibitors of ROR gamma transcriptional activity; Drosophila S2 Gal4-VP16 UAS-luciferase, luminescence, 20 h; Potency, µM (doses to about 53.6 µM), for inactives: at the top dose activity, negative = inhibition, most hits filed as inhibitors; 310,000 compounds, 3.5% hits; AID 2546, 2010;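 note: Gal4-VP16 expression switched on by copper sulfate through the metallothionein promoter; potency is the fitted concentration of half-maximal effect; % is set by controls: 0 for no effect and ±100 for the full control effect; nearly all actives have a fitted effect of over 50% in size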
Numbers without * were called inactive; [ ] = remark or other dose. A selection: hits, their analogues and other compounds. The true share with any hit is near 5.4%. Unless noted, calls come from the whole dose curve; as a rule, active = well fitted curve in the direction sought with a large enough effect; inconclusive = small, poorly fitted or top-dose-only effect, or another doubt; inactive = no such curve, though single readings can be large; an effect the other way counts as inactive or inconclusive.

`CC1CCN(C2=C(NS(=O)(=O)c3ccc(Br)cc3)C(=O)c3ccccc3C2=O)CC1` gave RORgamma inh -38%, Six1-Eya2 inh -84*, p53 reactivator inconclusive and Gal4-VP16 FLuc inconclusive.
COc1ccccc1Cn1c(=S)[nH]c2ccccc2c1=O was read as RORgamma inh 10µM*, CtBP-E1A inh 13, Six1-Eya2 inh 4, p53 reactivator -3% and Gal4-VP16 FLuc 14µM*.
Screening Cc1ccc2oc(-c3ccc(NC(=O)c4ccncc4)cc3O)nc2c1 returned RORgamma inh 7.1µM*, Six1-Eya2 inh -1, p53 reactivator 6% and Gal4-VP16 FLuc 4%.
Screening C/C(=N\N=C1\NC(=O)C(Cc2ccccc2)S1)c1ccccc1 (stereo not drawn) returned RORgamma inh 10µM*, Six1-Eya2 inh 0, p53 reactivator 4% and Gal4-VP16 FLuc -24%.
For COC(=O)C(Cc1ccc(O)cc1)NC(=O)c1ccccc1 (stereo not drawn) the results were RORgamma inh 2.2µM*, CtBP-E1A inh 2, Six1-Eya2 inh 2, p53 reactivator 5% and Gal4-VP16 FLuc inconclusive.
Screening COc1cccc(-c2nnc(NC(=O)CCS(=O)(=O)c3ccc(F)cc3)o2)c1 returned CtBP-E1A inh -9 and Six1-Eya2 inh -9.
CCNC(=S)N/N=C/c1cccs1 was read as RORgamma inh 0.79µM*, CtBP-E1A inh 1, Six1-Eya2 inh -3, p53 reactivator 0% and Gal4-VP16 FLuc 1.4µM*.
For Cc1cc(NC(=O)c2c(C)noc2C)no1 the results were RORgamma inh -13%, CtBP-E1A inh -10, Six1-Eya2 inh 2, p53 reactivator 1% and Gal4-VP16 FLuc 2%.
Screening O=C(N/N=C/C(Cl)=C/c1ccccc1)c1ccco1 returned RORgamma inh 4%, CtBP-E1A inh inconclusive, Six1-Eya2 inh -5, p53 reactivator inconclusive and Gal4-VP16 FLuc 9%.
Cc1cccc(-n2c(Cn3nc(C)c([N+](=O)[O-])c3C)n[nH]c2=S)c1 was read as RORgamma inh 11µM*, CtBP-E1A inh 0, Six1-Eya2 inh 0, p53 reactivator 11% and Gal4-VP16 FLuc -5%.
For Cc1ccc(/C=N/n2c(-c3ccco3)n[nH]c2=S)cc1 the results were RORgamma inh 7.1µM*, CtBP-E1A inh -14, Six1-Eya2 inh -24, p53 reactivator -1% and Gal4-VP16 FLuc inconclusive.
For COC(=O)/C=C/c1ccc(OC(=O)c2ccncc2)cc1 the results were RORgamma inh -6%, CtBP-E1A inh 1, Six1-Eya2 inh -2, p53 reactivator 5% and Gal4-VP16 FLuc -15%.
`O=C(/C=C/c1ccc([N+](=O)[O-])s1)N1CCCC1` gave RORgamma inh 6.3µM*, Six1-Eya2 inh 6, p53 reactivator -6% and Gal4-VP16 FLuc 13µM*.
For NC(=O)CC(NC(=O)Cc1ccc(Br)cc1)c1ccc(NCc2ccc(F)c(F)c2)c([N+](=O)[O-])c1 (stereo not drawn) the results were RORgamma inh 22%, CtBP-E1A inh -4, Six1-Eya2 inh -8, p53 reactivator -10% and Gal4-VP16 FLuc -2%.
For NC(=O)c1c(NC(=O)C2c3ccccc3Oc3ccccc32)sc2c1CCCCC2 the results were RORgamma inh 0%, CtBP-E1A inh 0, Six1-Eya2 inh -1, p53 reactivator -1% and Gal4-VP16 FLuc 25%.
`CCc1ccc(Nc2nnc(SCC(=O)Nc3ccc(C(=O)O)cc3)s2)cc1` gave RORgamma inh 5µM*, CtBP-E1A inh -5, Six1-Eya2 inh -8, p53 reactivator 0% and Gal4-VP16 FLuc 7.1µM*.
For CCCCC(=O)Nc1ccc(C(=O)NNC(=S)NC(=O)c2cccs2)cc1 the results were RORgamma inh 7.9µM*, CtBP-E1A inh -2, Six1-Eya2 inh 1, p53 reactivator -26% and Gal4-VP16 FLuc 8.9µM*.
O=C(CSc1nc2nc(-c3cccs3)cc(C(F)(F)F)c2c(=O)[nH]1)Nc1c(F)c(F)c(F)c(F)c1F was read as RORgamma inh 25%, CtBP-E1A inh -30, Six1-Eya2 inh -13, p53 reactivator -1% and Gal4-VP16 FLuc 9%.
